The list is not random: actives were taken first. Their share in the collection is about 7%.
PLK1 PBD inh: PLK1 (human) polo-box domain binding inhibition. P53350. Plk1 PBD binding of FITC phosphopeptide, fluorescence polarization. Potency, µM, most hits filed as inhibitors. 360,000 tested, 2.8% active; also: series mostly up to about 57 µM; nearly all actives have a fitted effect of over 65% in size
Target sequence (P53350 whole entry, looked up, the tested form may be a part): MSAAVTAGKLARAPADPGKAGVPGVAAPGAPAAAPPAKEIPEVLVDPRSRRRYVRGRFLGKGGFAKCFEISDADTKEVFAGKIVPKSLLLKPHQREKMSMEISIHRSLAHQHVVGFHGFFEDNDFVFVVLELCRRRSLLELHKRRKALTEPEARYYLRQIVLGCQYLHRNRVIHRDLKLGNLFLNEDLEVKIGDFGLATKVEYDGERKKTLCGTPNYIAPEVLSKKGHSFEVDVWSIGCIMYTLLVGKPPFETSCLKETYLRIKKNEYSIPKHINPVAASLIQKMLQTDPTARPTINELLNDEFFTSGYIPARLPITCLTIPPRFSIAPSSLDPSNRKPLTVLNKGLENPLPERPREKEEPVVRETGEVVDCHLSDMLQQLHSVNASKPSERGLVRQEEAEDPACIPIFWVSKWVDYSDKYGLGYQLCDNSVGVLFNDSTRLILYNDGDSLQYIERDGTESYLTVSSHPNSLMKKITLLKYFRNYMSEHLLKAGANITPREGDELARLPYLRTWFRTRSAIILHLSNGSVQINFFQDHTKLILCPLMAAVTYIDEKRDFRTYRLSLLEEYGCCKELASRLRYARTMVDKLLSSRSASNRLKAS
BAZ2B inh: BAZ2B (human) inhibition. 360,000 tested, 4.4% active. Q9UIF8. Potency, µM (top dose mostly 114 µM), hits mostly inhibitors. AlphaScreen BAZ2B-H3K14Ac peptide displacement; also: nearly all actives have a fitted effect of over 60% in size
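Complex of BAZ2B and biotin-H3K14Ac (50 nM apiece) forms over 30 min at RT, then faces library compounds up to 110 uM for another 30 min; AlphaScreen beads added, 20 min dark incubation, luminescence read.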
JMJD2A Tudor inh: JMJD2A Tudor domain (human) inhibition. 390,000 tested, 4.4% active. AlphaScreen JMJD2A-Tudor / H3K4me3 peptide binding. O75164. AID 504339. Potency, µM (top dose mostly 114 µM), actives largely listed as inhibitors; also: nearly all actives have a fitted effect of over 50% in size
KAT2A inh: inhibitors of human GCN5L2 histone acetyltransferase; Q92830; GCN5L2 HAT assay, ThioGlo1 CoA-SH fluorescence; Potency, µM (series often up to 58.9 µM), actives largely listed as inhibitors; 390,000 tested, 0.21% active
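Preincubate 20nM GCN5L2 with compound 15 min, RT → add 50uM ThioGlo1 + 75uM H3(1-25) + 70uM acetyl-CoA → read fluorescence 0 and 20 min. Primary qHTS; fluorescent artifacts likely.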
PI5P4K alpha inh: blocks human PI5P4K alpha kinase activity. PI5P4Kalpha enzyme, ADP-Glo luminescence, 60 min; hits give low values. max response, %. 330,000 tested, 1.2% active; active = max response of -50% or lower; inconclusive = between -30% and -50%; inactive = -30% or higher; also: value at the top dose of about 77 µM
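Luminescence from ADP-Glo served as readout of PI5P4Kalpha activity in a qHTS format. Reaction: enzyme, substrate, compound, ATP at 5 microM final, 60 min at RT.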
HP1b binding inh: inhibitors of HP1-beta chromodomain binding to methylated histone tails. P83916. AlphaScreen HP1-beta / biotin-H3K9me3 peptide binding. Potency, µM (titrated, usually from 114 µM), usual class: inhibitors. 390,000 tested, 0.56% active; also: nearly all actives have a fitted effect of over 70% in size
Target sequence (P83916 whole entry, looked up): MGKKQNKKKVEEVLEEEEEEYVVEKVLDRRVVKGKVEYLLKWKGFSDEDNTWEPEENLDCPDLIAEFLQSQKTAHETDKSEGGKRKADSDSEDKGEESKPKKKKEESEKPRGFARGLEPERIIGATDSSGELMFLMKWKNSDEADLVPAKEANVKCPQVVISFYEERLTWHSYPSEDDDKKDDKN
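AlphaScreen: HP1-beta (50 nM) preformed 30 min with biotin-H3(1-18)K9me3 peptide (50 nM) in PBS pH 7.4, 0.01% Tween-20. Compound added for 30 min at RT, then streptavidin donor/nickel chelate acceptor beads (10 ug/mL) for 30 min.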
Large screens that a line does not name were inactive. Unless noted, calls follow the shape of the dose curve; as a rule, active = well fitted curve in the direction sought with a large enough effect; inconclusive = small, poorly fitted or top-dose-only effect, or another doubt; inactive = no such curve, though single readings can be large; an effect the other way counts as inactive or inconclusive.

CCOc1ccc(C(NC(=O)CC)c2c(O)ccc3ccccc23)cc1 (stereo not drawn)	none
CCOC(=O)N1CCC2(CC1)OC(=O)C(C)=C2C(=O)NCc1cccc(OC)c1	none (no result: PLK1 PBD inh, PI5P4K alpha inh)
C=CCn1c(COc2ccccc2)nnc1SCc1ccc(C#N)cc1	none
Cn1ccc2c(-c3ccc(C(N)=O)cc3)cc3c(c21)C1CCC3C1 (stereo not drawn)	none (no result: BAZ2B inh, JMJD2A Tudor inh, KAT2A inh, HP1b binding inh)
Cc1cccc(C(=O)Nc2nnc(C3=COCCO3)o2)c1	BAZ2B inh 7.94µM, JMJD2A Tudor inh 39.8µM
COc1ccc(C(C)(C)C)cc1NC(=S)NCCN1CCOCC1	PLK1 PBD inh 24µM
Cc1ccc(NCc2ccc(Cl)nc2)c(NCc2ccc(Cl)nc2)c1	BAZ2B inh 35µM
COc1ccccc1CNc1ccc(CNc2ncn[nH]2)cc1	BAZ2B inh inconclusive, JMJD2A Tudor inh inconclusive
O=C(O)C1CCN(C(=O)CSc2nc3cc(Cl)ccc3c(=O)n2Cc2ccccc2)CC1	none
Oc1ccc2ccccc2c1CNc1ccc2ccccc2c1	JMJD2A Tudor inh 32µM, HP1b binding inh inconclusive (no result: BAZ2B inh, KAT2A inh)
CCc1ccc(C(=O)/C=C/c2ccc([N+](=O)[O-])o2)cc1	PLK1 PBD inh 5.97µM, BAZ2B inh inconclusive, JMJD2A Tudor inh inconclusive, HP1b binding inh inconclusive
Cc1cccc2c1cnn2C(=O)Nc1ccccc1Cl	none
c1ccc(CSc2nnnn2-c2ccccc2)cc1	none (no result: PI5P4K alpha inh)
CN(C)S(=O)(=O)c1cccc(NC(=O)CNC2CCCCC2)c1	BAZ2B inh inconclusive, JMJD2A Tudor inh 22.4µM, HP1b binding inh inconclusive
Cc1cc(C)cc(N(C(=O)CNC(=O)c2ccco2)C(C(=O)NC2CCCC2)c2ccncc2)c1 (stereo not drawn)	PLK1 PBD inh 30µM, JMJD2A Tudor inh inconclusive
O=C(c1ccc(S(=O)(=O)NCC2CCCO2)cc1)N1CCc2ccccc21 (stereo not drawn)	none
Cc1cc(-c2nn3c(-c4ccccc4)nnc3s2)c2ccccc2n1	PLK1 PBD inh 12µM (no result: PI5P4K alpha inh)
CC(C)Oc1ccccc1C1CC(=O)Nc2cc3c(cc21)OCCO3 (stereo not drawn)	BAZ2B inh 50µM, JMJD2A Tudor inh inconclusive (no result: PI5P4K alpha inh)
O=C(COC(=O)/C=C/c1cccs1)Nc1ccc(Cl)cc1F	none (no result: BAZ2B inh)
COc1cccc(CNC(=O)c2ccc3c(c2)sc2nc(-c4ccccc4)cn23)c1OC	none (no result: PLK1 PBD inh, PI5P4K alpha inh)
CCOC(=O)C1(C)/C(=N/Nc2cccc(Cl)c2)C(=O)C(=O)N1c1ccccc1 (stereo not drawn)	PLK1 PBD inh inconclusive, BAZ2B inh inconclusive, JMJD2A Tudor inh 28.2µM, HP1b binding inh inconclusive
S=c1nc2[nH]c3ccccc3c2n[nH]1	PLK1 PBD inh 3.77µM, PI5P4K alpha inh -50.1 (no result: BAZ2B inh, KAT2A inh)
CCC(C(=O)n1cccc1C#N)c1ccccc1C (stereo not drawn)	KAT2A inh inconclusive
O=C1OC(c2ccccc2)(c2ccccc2)c2ccccc21	none (no result: BAZ2B inh, KAT2A inh)
CCn1c(C(C)NC(=O)c2cccc(C)c2)n[nH]c1=S (stereo not drawn)	none
C=CCn1c(SCc2nc3sc(C(=O)O)c(C)c3c(=O)[nH]2)nnc1-c1ccc(C(C)(C)C)cc1	BAZ2B inh 50.1µM, JMJD2A Tudor inh 28.2µM, PI5P4K alpha inh -50.9
CC1(c2ccccc2)NC(=O)N(CC(=O)Nc2nc(-c3ccccn3)cs2)C1=O (stereo not drawn)	PLK1 PBD inh inconclusive, BAZ2B inh 50.1µM, JMJD2A Tudor inh 44.7µM
CCOC(=O)c1cc2c(=O)n3ccccc3nc2n(CC2CCCO2)c1=NC(=O)c1cccc(C)c1 (stereo not drawn)	none (no result: PLK1 PBD inh, PI5P4K alpha inh)
Nc1nc(CN2CCCCCC2)nc(Nc2ccccc2)n1	BAZ2B inh 10µM, JMJD2A Tudor inh 20µM
COc1ccc(C)cc1NC(=O)C(OC(=O)c1ccc([N+](=O)[O-])o1)c1ccccc1 (stereo not drawn)	PLK1 PBD inh 26.7µM, BAZ2B inh inconclusive, JMJD2A Tudor inh inconclusive, HP1b binding inh inconclusive
O=C1NC(=S)N/C1=C/c1cccn1-c1ccc([N+](=O)[O-])cc1	BAZ2B inh inconclusive, PI5P4K alpha inh -54.7
NS(=O)(=O)c1ccc(CCNCC(=O)N2CCC(Cc3ccccc3)CC2)cc1	PLK1 PBD inh inconclusive, BAZ2B inh 56µM
Cc1ccccc1Oc1cc(-n2ncc(Cl)c(Cl)c2=O)ncn1	PLK1 PBD inh 5.3µM
CCOC(=O)CSc1nc(-c2ccc(OC)cc2)ns1	PLK1 PBD inh 10.6µM
O=c1c2cccnc2n(-c2ccccc2)n1Cc1c(Cl)cccc1Cl	none
Cc1ccc(C)c(-n2sc3ccc(F)cc3c2=O)c1	PLK1 PBD inh 2.1µM, BAZ2B inh 18µM, JMJD2A Tudor inh 14µM, KAT2A inh 3.5µM, PI5P4K alpha inh -85
O=[N+]([O-])c1ccc(O)c(Nc2c([N+](=O)[O-])ccc3nonc23)c1	BAZ2B inh 50µM, JMJD2A Tudor inh inconclusive, PI5P4K alpha inh inconclusive
COC(=O)CNC(=O)C1Nc2ccccc2C2C=CCC12 (stereo not drawn)	PLK1 PBD inh inconclusive, JMJD2A Tudor inh 56µM, PI5P4K alpha inh inconclusive (no result: BAZ2B inh, KAT2A inh)
Cc1cc(O)ccc1C1(c2ccc(O)cc2C)OC(=O)c2ccccc21	none
Cc1c(C(=O)c2ccc(F)cc2F)c2ccccn2c1CCC#N	BAZ2B inh 17.8µM
CCOc1ccccc1C1C(C(=O)OC)=C(N)OC2=C1C(=O)CCC2 (stereo not drawn)	none (no result: PI5P4K alpha inh)
CCCCCCCOc1ccc(C2(C)NC(=O)NC2=O)cc1 (stereo not drawn)	none
CC(=O)Nc1ccc(S(=O)(=O)NC(C)c2ccccc2)cc1 (stereo not drawn)	none
O=C1NN(c2ccccc2)C(=O)/C1=C/c1cccs1	BAZ2B inh inconclusive (no result: PLK1 PBD inh, JMJD2A Tudor inh, PI5P4K alpha inh, HP1b binding inh)
